Source: PubChem BioAssay AID488922 (Johns Hopkins Ion Channel Center, 2010)
Hit rate of the full screen: of about 310,000 compounds, about 3,800 (1.2%) were called active.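 The calls were made as follows: active = ratio B-score over 3 SD below the library mean, with starting fluorescence within 5 SD of its mean; inactive = the rest, inconclusive results apart.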 Only a selection was taken, and actives are over-represented in it overall.

Each compound was assayed against Potassium channel subfamily K member 9 (Homo sapiens) (UniProt Q9NPC2) (assay: KCNK9 potassium channel inhibitors, primary screen, HEK293 cells, thallium flux (AID 488922;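 as to B-score: negative B-score means less thallium flux so channel inhibition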)). Details: HEK293 KCNK9, FluxOR thallium flux fluorescence, at 10 µM; hits give low values.
Chain of Potassium channel subfamily K member 9 (Homo sapiens) (Q9NPC2 whole entry, looked up): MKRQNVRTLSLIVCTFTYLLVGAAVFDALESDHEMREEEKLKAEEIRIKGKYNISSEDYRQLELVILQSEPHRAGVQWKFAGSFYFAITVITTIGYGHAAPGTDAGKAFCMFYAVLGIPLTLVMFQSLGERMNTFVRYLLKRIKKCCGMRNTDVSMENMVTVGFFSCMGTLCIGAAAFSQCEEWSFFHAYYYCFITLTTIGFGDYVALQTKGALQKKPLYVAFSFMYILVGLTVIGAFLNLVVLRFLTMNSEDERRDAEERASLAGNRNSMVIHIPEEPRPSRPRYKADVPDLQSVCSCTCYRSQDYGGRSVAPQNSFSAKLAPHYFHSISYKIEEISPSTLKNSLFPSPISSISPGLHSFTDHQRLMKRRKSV
For `Cc1ccc(-n2nc(-c3ccco3)cc2C(=O)NCc2cccnc2)cc1`, the B-score was “inactive”.
`COc1cccc(COc2ccc(N(C)S(=O)(=O)c3ccccc3)cc2)c1` was tested, and the B-score was -14.1 (active).
In the case of `NC(=O)C1=C[C@@H](c2csc3ccccc23)C[C@@H](OCc2ccc(CO)cc2)O1`, the B-score is reported as “inactive”.
For `Cc1cc(CNCc2c(C(=O)N(C)Cc3ccccc3)nc3ccccn23)nn1C`, the B-score was “inactive”.
`COc1ccccc1NC(=O)C1CCCN1S(=O)(=O)c1ccc(Cl)cc1` (centres undefined) was tested, and the B-score was “inactive”.
In the case of `CC(=O)c1ccccc1OCc1ccc(C(=O)c2ccccc2)cc1`, the B-score is reported as -6.64 (active).
`Cc1ccc2c(c1)N(CC(=O)N1CCC(O)CC1)C(=O)CO2` was tested, and the B-score was “inactive”.
For `OC(COCCC12CC3CC(CC(C3)C1)C2)CN1CCCCC1` (centres undefined), the B-score was “inactive”.
With `CCOC(=O)C1=C(C)N=C2c3ccccc3C(=O)C2C1c1ccc(Br)cc1` (centres undefined) the B-score was “inactive”.
`Cc1c(C(=O)N2CC(C)OC(C)C2)sc2nc(-c3ccccc3)cn12` (centres undefined) was tested, and the B-score was “inactive”.
With `CCOC(=O)[C@H]1[C@H]2COc3cc(OC)ccc3[C@@H]2N2C(=O)N(c3ccc(Br)cc3)C(=O)[C@@]12C` the B-score was “inactive”.
`Cc1cccc(CC(=O)N2CCN=C2SCc2ccc([N+](=O)[O-])cc2)c1` was tested, and the B-score was “inactive”.
With `COc1ccc(-c2nnn(CC(=O)N(CCO)C(C(=O)NC3CCCC3)c3ccc(F)cc3)n2)cc1` (centres undefined) the B-score was “inactive”.
In the case of `O=c1[nH]c(CSc2ncc(-c3ccc(F)cc3)n2Cc2ccco2)nc2ccccc12`, the B-score is reported as “inactive”.
`O=C(NCCN1CCOCC1)c1ccc2c(c1)N(Cc1ccc(Cl)cc1)CCS2` was tested, and the B-score was “inactive”.
With `CC(Sc1nnnn1C)C(=O)NC(=O)NC1CCCCC1` (centres undefined) the B-score was “inactive”.
For `Cc1ccc(C(=O)Nc2ccc(C)c(S(=O)(=O)N(C)C)c2)s1`, the B-score was “inactive”.
For `Cc1cc(C)n2nc(CNS(=O)(=O)c3c(F)c(F)c(F)c(F)c3F)nc2n1`, the B-score was “inactive”.
For `COc1ccc(CNC(=O)C2CCCC2)cc1`, the B-score was “inactive”.
`COc1cccc(CNC(=O)C(=O)NCCC2CCCCN2S(=O)(=O)c2ccc(C)cc2)c1` (centres undefined) was tested, and the B-score was “inactive”.
With `CC1CC(C)CN(S(=O)(=O)c2cccc3nonc23)C1` (centres undefined) the B-score was “inactive”.
In the case of `O=C(Cn1cc(C(=O)c2cccs2)c2ccccc21)NCc1cccs1`, the B-score is reported as -13.5 (active).
For `CN1CCN(CC#CCC2(O)c3ccccc3-c3ccccc32)CC1`, the B-score was “inactive”.
With `COc1ccc(C(C)C)cc1S(=O)(=O)Nc1ncn[nH]1` the B-score was “inactive”.
With `COc1ccc2[nH]c(=O)c(C3c4cc(OC)c(OC)cc4CCN3C(=O)c3ccco3)cc2c1` (centres undefined) the B-score was “inactive”.
`Cc1ccc2nc(C)c3c(c2c1)N(c1ccccc1)CC3` was tested, and the B-score was “inactive”.
In the case of `COCCNC(=O)Cn1cc(C(=O)c2cccs2)c2ccccc21`, the B-score is reported as “inactive”.
`Cc1ccc(C)c(NC(=O)CSc2nnc(Cc3cccn3C)n2-c2ccc(F)cc2)c1` was tested, and the B-score was “inactive”.
With `O=C(CCc1n[nH]c(=O)[nH]c1=O)N/N=C/c1ccc(Br)o1` the B-score was “inactive”.
With `O=C(NC(=S)Nc1ccc2oc(=O)ccc2c1)c1ccc(-c2cccc(Cl)c2Cl)o1` the B-score was “inactive”.
With `CN1C(C(=O)NCc2ccco2)CC2Cn3c(nc4ccccc43)C21` (centres undefined) the B-score was “inactive”.
For `Cc1cc(NC(=O)CSc2nc3cc(Cl)ccc3c(=O)n2Cc2ccco2)no1`, the B-score was “inactive”.
`Cc1cccc2cc(CN(Cc3nnnn3Cc3ccccc3)C3CCCC3)c(=O)[nH]c12` was tested, and the B-score was -11.5 (active).
For `O=C(Cc1cccs1)N(CC1CCCO1)C1(C(=O)NC2CCCCC2)CCCCC1` (centres undefined), the B-score was “inactive”.
With `COc1cc(OC)cc(C(=O)OCC(=O)Nc2sccc2C(N)=O)c1` the B-score was “inactive”.
With `Cc1ccc(CCNC(=O)C2CCN(S(=O)(=O)N3CCCC3)CC2)cc1` the B-score was “inactive”.
`CCOC(=O)CSc1nc2c(c(=O)n(C)c(=O)n2C)n1Cc1ccccc1F` was tested, and the B-score was “inactive”.
`O=C(N/N=C/c1ccccn1)c1cccc(NC(=O)c2ccc(Cl)cc2)c1` was tested, and the B-score was -8.92 (active).
With `COc1ccccc1-c1nc(SC)n[nH]1` the B-score was “inactive”.
With `Cn1ncc2c(N3CCCCC3)nc(NCCCO)nc21` the B-score was “inactive”.
In the case of `CC(c1ccccn1)N(CCN(C)C)C(=S)Nc1ccccc1F` (centres undefined), the B-score is reported as “inactive”.
For `Cc1cc(C)cc(NC(=O)C2CCCN(S(=O)(=O)c3ccc4[nH]c(=O)ccc4c3)C2)c1` (centres undefined), the B-score was “inactive”.
For `CCOC(=O)C(NS(=O)(=O)c1ccc(C)cc1)(C(F)(F)F)P(=O)(OCC(C)C)OCC(C)C` (centres undefined), the B-score was “inactive”.
For `O=C(/C=C/c1cccs1)c1cc(Cl)ccc1OC(=O)N1CCOCC1`, the B-score was “inactive”.
For `CC(=O)N[C@@H](C)C(=O)N1CCC(n2nccc2NC(=O)CCCc2ccccc2)CC1`, the B-score was “inactive”.
In the case of `O=C(CCc1nnc2ccc(NCc3ccccc3Cl)nn12)NCC1CCN(C2CCCC2)C1` (centres undefined), the B-score is reported as “inactive”.
With `CCN(CC)C(=O)CC1(c2ccccc2OC)CCOC(C(C)C)C1` (centres undefined) the B-score was -8.7 (active).
With `Cc1ccc(S(=O)(=O)N(C)CC(=O)NCCc2c[nH]c3ccccc23)cc1` the B-score was “inactive”.
`Cc1ccc(CNC(=O)C2(C(F)(F)F)C/C(=C\Cc3ccccc3)CCCO2)o1` (centres undefined) was tested, and the B-score was “inactive”.
For `C=C(Br)CN1CCN(CC(=C)Br)CC1`, the B-score was “inactive”.
For `COCc1cc(C(C)=O)ccc1OC`, the B-score was “inactive”.
In the case of `Cc1c(C(=O)N2CCCc3ccccc32)sc2nc(-c3ccccc3)cn12`, the B-score is reported as -6.69 (active).
With `CC(C)[C@@H](NC(=O)OC(C)(C)C)C(=O)NCC1CCC(C(=O)N[C@@H](Cc2ccccc2)C(=O)O)CC1` (some centres undefined) the B-score was “inactive”.
`Cc1cccc(C(=O)Nc2ccc(C(=O)N/N=C/c3cccc(C)n3)cc2)c1` was tested, and the B-score was “inactive”.
`O=C1c2ccccc2S(=O)(=O)N1Cc1c(F)cccc1Cl` was tested, and the B-score was “inactive”.
For `O=C(CN1C(=O)S/C(=C\c2ccccc2F)C1=O)NCCCn1ccnc1`, the B-score was “inactive”.
With `c1ccc(C2c3[nH]c4ccccc4c3CCN2Cc2cccn2-c2cccnc2)nc1` (centres undefined) the B-score was “inactive”.
With `CCOc1ccc(NS(=O)(=O)c2ccc(C(=O)NC3CCN(Cc4ccccc4)CC3)cc2)cc1` the B-score was “inactive”.
For `COc1ccc2nc(Nc3nc(-c4cc5ccccc5oc4=O)cs3)sc2c1`, the B-score was -6.66 (active).
In the case of `CCCCCC(O)c1cccc(OCc2ccc3ccccc3n2)c1` (centres undefined), the B-score is reported as -16.3 (active).
`C/C=N/N(c1ccccc1)c1ccccc1` was tested, and the B-score was “inactive”.
In the case of `COc1ccc(Cl)cc1NC(=O)COC(=O)C(CC(C)C)N1C(=O)C2CC=CCC2C1=O` (centres undefined), the B-score is reported as “inactive”.
`Cc1ccc(C(C[N+](=O)[O-])c2c(C)cc3ccccn23)cc1` (centres undefined) was tested, and the B-score was “inactive”.
`Cc1ccc(CN(C(=O)c2sc3ccccc3c2Cl)C2CCS(=O)(=O)C2)cc1` (centres undefined) was tested, and the B-score was -7.41 (active).
With `CC(C)c1c(C(=O)N/N=C/c2ccccc2C(=O)O)nnn1-c1nonc1N` the B-score was “inactive”.
With `CC(C)Cn1c(N)c(C(=O)COC(=O)CN2C(=O)C3CC=CCC3C2=O)c(=O)n(C)c1=O` (centres undefined) the B-score was “inactive”.
`O=C(c1ccc(CSc2ccccc2)cc1)N1CCCCCC1` was tested, and the B-score was “inactive”.
`Cc1cccc(C(=O)Nc2ccccc2N2CCN(c3ccc(F)cc3)CC2)c1` was tested, and the B-score was -9.31 (active).
For `O=C(Nc1ccc(F)cc1)C1CCCN(S(=O)(=O)c2ccc(-n3cnnn3)cc2)C1` (centres undefined), the B-score was “inactive”.
`COc1cccc(-c2cc(C(=O)N3CCN(c4ccccc4OC)CC3)no2)c1` was tested, and the B-score was “inactive”.
For `CC(c1ccco1)N(C(=O)Nc1ccccc1)C1CCCCC1` (centres undefined), the B-score was “inactive”.
`CC[n+]1cc(C)ccc1/C=C/c1ccc(N(C)C)cc1` was tested, and the B-score was -6.65 (active).
With `Cc1ccc(C)c(Cn2cnc3c(oc4ccccc43)c2=O)c1` the B-score was “inactive”.
With `N/C(Cc1ccc([N+](=O)[O-])cc1)=N\OC(=O)COc1ccc2ccccc2c1` the B-score was -7.84 (active).
In the case of `CC(=O)N1CCN(c2ccccc2NC(=S)NC(=O)c2cc3ccccc3o2)CC1`, the B-score is reported as “inactive”.
With `CC(C)(C)c1nnc(NC(=O)C2c3ccccc3Oc3ccccc32)s1` the B-score was “inactive”.
In the case of `O=C(CCC1CCCC1)N=C1SC2CS(=O)(=O)CC2N1Cc1ccccc1` (centres undefined), the B-score is reported as “inactive”.
With `O=C(Cc1csc(Nc2nc(=S)[nH]c3ccccc23)n1)NCCCN1CCN(c2cccc(Cl)c2)CC1` the B-score was “inactive”.
In the case of `CCCCCCCCn1c2c(c(=N)c3c1CCC3)CCCC2`, the B-score is reported as -14.2 (active).
For `Cn1nc(C(F)(F)F)c2cc(C(=O)N3CCOCC3)sc21`, the B-score was “inactive”.
For `Fc1ccccc1C(c1nnnn1Cc1ccc2c(c1)OCO2)N1CCN(Cc2ccccc2)CC1` (centres undefined), the B-score was “inactive”.
`O=C(Nc1cccc(Cl)c1)Nc1ccccc1NS(=O)(=O)c1cccs1` was tested, and the B-score was -7.87 (active).
For `COc1cc(C(=O)NCc2cc3cc(Cl)ccc3n2C)cc(OC)c1OC`, the B-score was “inactive”.
With `CCCCNC(=O)N1CCN(S(C)(=O)=O)CC1` the B-score was “inactive”.
With `O=C(N/C(=C\c1ccc(O)cc1)C(=O)N1CCCCC1)c1ccccc1` the B-score was “inactive”.
With `CCc1ccccc1NC(=O)/C(=C/c1ccccc1)c1ccccc1` the B-score was -8.86 (active).
In the case of `Cc1c(OC(C)C(=O)N[C@@H](Cc2ccccc2)C(=O)O)ccc2c3c(c(=O)oc12)CCCC3` (some centres undefined), the B-score is reported as “inactive”.
With `CC(C)(C)n1nnnc1C(c1ccc(F)cc1)N1CCN(Cc2ccc3c(c2)OCO3)CC1` (centres undefined) the B-score was “inactive”.
In the case of `CC1CCN(C(=O)c2ccc(CSc3ccc(Cl)cc3)cc2)CC1`, the B-score is reported as -8.16 (active).
With `COc1cccc(-c2cc3nc4c(c(N5CCC6(CC5)OCCO6)n3n2)CCCC4)c1` the B-score was -9.24 (active).
With `CCn1c(Cc2cccs2)nnc1SCC(=O)c1ccc(C)cc1` the B-score was “inactive”.
With `CC(C)CC(COCc1ccc(Cl)cc1)N1CCN(C(=O)c2ccc(C(F)(F)F)cc2)CCC1=O` (centres undefined) the B-score was -8.19 (active).
With `COc1ccc(C2NC(=O)N(C)C(C)=C2[N+](=O)[O-])cc1` (centres undefined) the B-score was “inactive”.
With `Cc1ccc(S(=O)(=O)c2c(COC(=O)c3cccc(Cl)c3)c(-c3ccccc3)nn2C)cc1` the B-score was “inactive”.
`Cc1nc(N2CCN(c3ccccn3)CC2)c2c(C)c(C(=O)Nc3ccc(F)cc3)sc2n1` was tested, and the B-score was “inactive”.
For `O=C(O)CCS(=O)(=O)c1ccc(-c2ccccc2)cc1`, the B-score was “inactive”.
With `CC(C)CCNC(=O)C(C)N(C(=O)Cn1nnc(-c2ccc(F)cc2)n1)C1CCCC1` (centres undefined) the B-score was -8.61 (active).
`CCOC(=O)c1sc(=S)n2c1[nH]c(=O)c1ccc(C(=O)OC)cc12` was tested, and the B-score was “inactive”.
With `Cc1cs/c(=N\N=C\c2ccc(O)cc2)n1Cc1ccco1` the B-score was -6.66 (active).
With `COc1ccc2cc(CCl)c(Cl)nc2c1` the B-score was “inactive”.
`COc1cccc(NC(=S)NCCCN2CCOCC2)c1` was tested, and the B-score was “inactive”.
With `COc1ccc(C)cc1NC(=O)Nc1ccccc1SC` the B-score was “inactive”.
`COc1ccccc1NC(=O)CSc1nc2sc3c(c2c(=O)n1-c1ccccc1)CCN(C)C3` was tested, and the B-score was “inactive”.
`O=C(Nc1ccccc1N1CCCC1)c1ccc2ccccc2c1` was tested, and the B-score was “inactive”.
